High-throughput results (PubChem)
Shn3 inh set2 = Schnurri-3 reporter inhibition in Clone20 osteoblasts; Clone20 osteoblast Shn3 3'UTR firefly luciferase, 24 h; inhibition, % at 12.5 µM; 360,000 compounds, 0.52% hits; AID 588674;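 active = mean inhibition of at least 75% with every replicate also reaching 75%; inconclusive = mean inhibition at least 75% but some replicate below; inactive = mean inhibition below 75%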;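 note: 0% = median of neutral control wells and 100% = pilot-screen positive control compound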
LGR2 inh = inhibitors of bursicon-induced Drosophila LGR2 receptor cAMP signaling; AID 720647; inhibition, % at 9.99 µM; 380,000 compounds, 0.35% hits; HEK293 LGR2, CRE-luciferase, bursicon-stimulated, 4 h;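 active = drop in luminescence signal, shown as inhibition above about 50% in the replicate tests, limit read from the data, passing the limit was not always enough; inconclusive = probably only some replicates passing the limit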;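 note: agonist challenge used bursicon conditioned medium at about half maximal strength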
EBV LMP1 NFkB = reduces LMP1-driven NF-kappaB luciferase signal | LMP1-induced NF-kappaB luciferase reporter cells, luminescence | inhibition, % at 12.5 µM | 350,000 compounds, 0.69% hits; in the data active = inhibition above about 41%; inconclusive = no clear call, values can overlap the other calls;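 note: 0% = neutral control wells and 100% = reference inhibitor control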
PAX8 reporter = lowers PAX8-driven luciferase in RMG-I cells. inhibition, % at 12.6 µM. RMG-I TPO-luciferase reporter, SteadyGlo, 24 h. 360,000 compounds, 1.2% hits. AID 652154;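 active = mean replicate inhibition at least 60% with every replicate also reaching 60%; inconclusive = only one of the two criteria is met; inactive = mean below 60% and not all replicates reaching 60%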;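 note: luciferase light reporting Pax8 driven TPO promoter activity; plate controls were median of neutral control wells for no effect and mitoxantrone controls for full effect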
TRPM1 prom inh = MITF TRPM1 promoter inhibition in SK-MEL-5 cells; SK-MEL-5 TRPM1 promoter luciferase, 24 h; inhibition, % at 12.5 µM; 330,000 compounds, 0.83% hits; AID 488899;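 active = mean inhibition across replicates of 60% or more, whatever share of single replicates reaches that level; inconclusive = some that reach 60%, reason not given; inactive = mean inhibition across replicates below 60%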
EWS-Fli block = EWS/Fli transcriptional activity inhibition. inhibition, % at 12.6 µM. A673 NR0B1-luciferase reporter, viability-normalised. AID 651661. 350,000 compounds, 0.67% hits;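 active = mean inhibition of at least 50% after viability correction, with every replicate also passing that limit; inconclusive = mean reaches 50% but only one of two replicates passes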;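 note: firefly luciferase signal divided by Alamar Blue viability fluorescence both relative to DMSO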
Active calls of the source: *; ? = inconclusive; · = not tested or not shown; ! = a repeat was not active. Compounds with a hit are over-represented: about 2.2% of the library has one in this group of screens.

SMILES	Shn3 inh set2	LGR2 inh	EBV LMP1 NFkB	PAX8 reporter	TRPM1 prom inh	EWS-Fli block
COc1ccc(Cl)cc1-c1nc(-c2ccc(NC(=O)c3ccncc3)cc2)no1	14	·	2	-3	-10	·
Cc1cc(-c2csc(NC(=O)c3ccc(C#N)cc3)n2)c(C)n1Cc1ccco1	-20	·	-7	121*	13	-3
Cc1ccc(S(=O)(=O)N[C@@H]2CC[C@@H](CC(=O)N3CCN(c4ccccc4)CC3)O[C@@H]2CO)cc1	·	7	·	3	·	5
COc1cccc2c1C(=O)O/C2=C/c1ccc2c(c1)OCO2	16	62*	-12	·	-5	·
COC(=O)c1ccccc1NC(=S)N(Cc1ccc2c(c1)OCO2)Cc1cc2ccc(C)cc2[nH]c1=O	24	8	3	30	-6	·
CCN(CC)c1ccc(/C=N/NC(=O)c2c(Cl)cnn2C)c(O)c1	79	-14	52*	53	16	·
CN(c1ccccc1)c1ccc(/C=C/[N+](=O)[O-])cc1	94*	102*	18	-4	92*	64*
COc1ccccc1N=Nc1nc(-c2ccccc2)c(-c2ccccc2)[nH]1	-10	-14	-26	6	-7	·
Cc1nc2c(-c3ccc(Cl)cc3)cnn2c(N)c1-c1ccc(F)cc1	-40	3	-57	-115	·	1
Cc1ccc(CCNC(=O)Cc2ccc(NC3=NC4CS(=O)(=O)CC4S3)cc2)cc1 (stereo unspecified)	7	6	85*	4	-5	-4
CCC(=O)Nc1ccc2c(c1)C(=O)N(C)C[C@H](OC)[C@H](C)CN(C(=O)CN1CCOCC1)[C@@H](C)CO2	·	-3	·	·	·	-5
COc1ccc([C@H]2CC(=O)C=C(c3ccc4c(c3)OCO4)C2)cc1OC	86*	-24	1	-1	·	3
CCOC(=O)CSC1=NC(=O)/C(=C\c2ccc(OC(C)=O)cc2)S1	-35	·	-28	·	79*	·
Cc1ccc(C)c(Nc2cc(C)nc(-c3ccccc3O)n2)c1	40	4	15	13	42	62*
C[C@@H]1CCCCO[C@H](CN(C)C(=O)Nc2ccc(C(F)(F)F)cc2)[C@H](C)CN([C@@H](C)CO)C(=O)c2cc(NS(=O)(=O)c3ccc(F)cc3)ccc2O1	·	14	·	68*	·	15
CCn1c(SCC(=O)NCc2ccco2)nnc1-c1c[nH]c2ccccc12	15	-9	10	·	-7	·
O=C(Cc1cccnc1)N[C@H]1CC[C@@H](CCn2cc(Cc3ccccc3)nn2)O[C@@H]1CO	·	-4	·	-10	·	4
Cn1c(=N)n(CC(=O)c2ccccc2)c2ccccc21	15	-10	·	-77	·	65*
O=C(N/N=C/c1sc(N2CCOCC2)nc1-c1ccccc1)c1ccccc1O	30	-8	10	-1	6	·
Cc1ccc(C(=O)NN=CC(=O)c2ccccc2)c(C)c1	-2	70*	-35	-183	-59	-8
CC[C@H](C)[C@@H]1NC(=O)[C@@H](CC(C)C)NC(=O)[C@H](C(C)C)NC(=O)[C@H]2CSSC[C@H](NC1=O)C(=O)N2	89*	72*	·	116*	·	68*
O=C(O)c1cccc(-c2nc3ccccc3[nH]2)c1	31	94*	39	48	49	44
OC(c1ccccc1)(c1ccccc1)C1CCN(CCCOc2cccc(C(F)(F)F)c2)CC1	·	106*	·	2	·	4
Cc1cc(-c2ccccc2)nc(N/N=C/c2ccc(O)cc2O)n1	-7	8	8	20	-11	-11
